Hedgehog inh = blocks Sonic Hedgehog signaling; Shh-LIGHT2 Gli-luciferase reporter, 30 h; inhibition, % (concentration not given with the values); actives 2.1% (n = 22,000); AID 2313;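 active = mean inhibition across valid replicates above about 65%, limit read from the data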;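 note: pathway switched on by Shh-conditioned medium diluted 1 in 25 in low serum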
MITF inhib = blocks MITF activity | TRPM1 promoter luciferase, luminescence, 24 h | inhibition, % (no concentration beside the values) | actives 0.28% (n = 37,000); in the data active = inhibition above about 85%;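 note: human melanocyte line stably carrying TRPM1 promoter luciferase reporter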
An asterisk follows results filed as active. The sample as a whole holds a higher share of hits than the screen did.

What do the screens show for `COc1ccc(C(=O)NCC(=O)Nc2cccc(C(F)(F)F)c2)cc1`?
MITF inhib: -10.6

How did COc1ccc(S(=O)(=O)N(C)C[C@@H]2Oc3c(NC(=O)Nc4ccc(F)cc4)cccc3C(=O)N([C@H](C)CO)C[C@@H]2C)cc1 do in these assays?
Hedgehog inh: 67.9*; MITF inhib: 2.3

What do the screens show for `Cc1cc(-c2ccccc2)nc2c1/C(=N\O)CC(C)(C)C2`?
Hedgehog inh: -7.6; MITF inhib: -22.5

Results for CC1(C)CC[C@@]2(C(=O)O[C@@H]3O[C@H](CO)[C@@H](O)[C@H](O)[C@H]3O)C(C1)C1=CCC3[C@@]4(C)CC[C@@H](O[C@@H]5O[C@H](C(=O)O)[C@@H](O[C@@H]6OC[C@@H](O)[C@H](O)[C@H]6O)[C@H](O)[C@H]5O)C(C)(C)C4CC[C@@]3(C)[C@]1(C)C[C@H]2O (stereo partly drawn) ?
Hedgehog inh: -9.7; MITF inhib: -8.0

What do the screens show for `COc1ccc(NC(=O)Nc2cccc3c2O[C@@H](CN(C)S(=O)(=O)c2ccc(F)cc2)[C@@H](C)CN([C@H](C)CO)C3=O)cc1`?
Hedgehog inh: -31.4; MITF inhib: -7.2

How did O=C(Nc1cc(S(=O)(=O)c2ccccc2)cs1)c1ccc(Cl)cc1 do in these assays?
Hedgehog inh: 4.3; MITF inhib: 45.4

Results for CC1CCC(C(C)C)C(NC(=O)c2cccc3ccccc23)C1 (stereo not drawn) ?
Hedgehog inh: 5.7; MITF inhib: -8.0

Results for C/C=C(\C)C(=O)O[C@H]1[C@H](OC(C)=O)[C@@]2(CO)C(CC1(C)C)C1=CCC3[C@@]4(C)CC[C@H](O[C@@H]5O[C@H](C(=O)O)[C@@H](O)[C@H](O[C@@H]6O[C@H](CO)[C@H](O)[C@H](O)[C@H]6O[C@@H]6O[C@@H](C)[C@H](O)[C@@H](O)[C@H]6O)[C@H]5O[C@@H]5O[C@H](CO)[C@@H](O)[C@H](O)[C@H]5O)C(C)(C)C4CC[C@@]3(C)[C@]1(C)C[C@H]2O (stereo partly drawn) ?
Hedgehog inh: 111.2*

What do the screens show for `COc1ccc(NC(=O)Nc2ccc3c(c2)CC(=O)N([C@@H](C)CO)C[C@@H](C)[C@@H](CN(C)S(=O)(=O)c2ccc(Cl)cc2)O3)cc1`?
Hedgehog inh: 0.9; MITF inhib: 15.8

How did C[C@H](CO)N1C[C@H](C)[C@H](CN(C)C(=O)NC2CCCCC2)Oc2c(NS(=O)(=O)c3ccc(Cl)cc3)cccc2C1=O do in these assays?
Hedgehog inh: 99.9*; MITF inhib: 14.5

How did C[C@@H]1CN([C@H](C)CO)C(=O)Cc2cc(N(C)C)ccc2O[C@@H]1CN(C)S(=O)(=O)c1cccs1 do in these assays?
Hedgehog inh: 68.8*; MITF inhib: 6.1

What do the screens show for `O=C(CN1C(=O)c2ccccc2C1=O)c1ccc(C(F)(F)F)cc1`?
Hedgehog inh: -50.4; MITF inhib: -9.2

How did O=C(Oc1ccc(C=Nc2ccc(F)cc2)cc1)c1ccco1 do in these assays?
Hedgehog inh: 0.3; MITF inhib: -2.5

How did COc1ccc(C2CC(c3ccc(Br)cc3)=NN2C(=O)CCN2CCOCC2)cc1 (stereo not drawn) do in these assays?
Hedgehog inh: 40.2; MITF inhib: -8.8

What do the screens show for `Cc1cc(C)c2c(c1C(=O)Nc1cccc(C(F)(F)F)c1)CC(C)(C)C2=O`?
Hedgehog inh: 86.2*; MITF inhib: 60.4

Results for C/C(=N\O)C12CC3(C)CC(C)(CC(C)(C3)C1)C2 ?
Hedgehog inh: -20.3; MITF inhib: -16.7

What do the screens show for `COc1ccc(NC(=O)Nc2cccc3c2O[C@H](CN(C)S(=O)(=O)c2ccccc2)[C@H](C)CN([C@H](C)CO)C3=O)cc1`?
Hedgehog inh: 74.5*; MITF inhib: -56.6

What do the screens show for `C=C(C)CC1C(=O)NN=C1C` (stereo not drawn)?
MITF inhib: -28.9

What do the screens show for `C[C@@H]1O[C@@H](O[C@H]2[C@H](O)[C@@H](O)[C@H](OC[C@H]3O[C@@H](OC(=O)[C@]45CCC(C)(C)CC4C4=CCC6[C@@]7(C)CC[C@H](O)C(C)(C)C7CC[C@@]6(C)[C@]4(C)CC5)[C@H](O)[C@@H](O)[C@@H]3O)O[C@@H]2CO)[C@H](O)[C@H](O)[C@H]1O` (stereo partly drawn)?
Hedgehog inh: 75.7*; MITF inhib: 44.5

Results for CCOC(=O)C1=NNCC1C(=O)OCC (stereo not drawn) ?
MITF inhib: 12.6

Results for CCn1c(SCC(=O)Nc2cccc(F)c2)nnc1-c1ccc(C)cc1 ?
MITF inhib: 32.7
